Measured values: PubChem BioAssay AID1851 (National Center for Advancing Translational Sciences (NCATS), 2009)
Among all 16,000 compounds or so, about 2,600 (16%) were called active. Inconclusive results (about 20%) are left out. Calls follow the shape of the dose curve; as a rule, active = well fitted curve in the direction sought with a large enough effect; inconclusive = small, poorly fitted or top-dose-only effect, or effect the other way; inactive = no such curve, though single readings can be large or run the other way. A selection follows.

target: Cytochrome P450 2D6 (Homo sapiens) (UniProt P10635); test: Cytochrome panel assay with activity outcomes; details: recombinant CYP, pro-luciferin dealkylation, luminescence, p450-cyp2d6; series mostly up to 57.1 µM
Sequence (P10635 whole entry, looked up): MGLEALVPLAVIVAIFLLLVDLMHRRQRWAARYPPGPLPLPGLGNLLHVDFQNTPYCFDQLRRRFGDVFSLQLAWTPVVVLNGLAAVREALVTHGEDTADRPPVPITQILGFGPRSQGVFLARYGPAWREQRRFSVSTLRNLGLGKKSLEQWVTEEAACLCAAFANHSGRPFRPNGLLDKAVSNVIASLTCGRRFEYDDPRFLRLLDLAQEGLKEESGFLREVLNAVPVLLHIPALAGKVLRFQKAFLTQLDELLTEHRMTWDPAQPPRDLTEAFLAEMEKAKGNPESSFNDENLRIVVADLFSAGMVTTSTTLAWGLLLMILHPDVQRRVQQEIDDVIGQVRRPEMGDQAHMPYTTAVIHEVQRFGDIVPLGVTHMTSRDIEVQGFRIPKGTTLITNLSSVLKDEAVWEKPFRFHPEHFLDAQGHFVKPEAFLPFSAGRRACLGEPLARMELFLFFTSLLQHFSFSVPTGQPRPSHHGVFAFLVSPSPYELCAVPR
% is scaled to controls: 0 for no effect and ±100 for the full control effect.

activity, negative = inhibition, inactive:
N=C(N)SCc1cccc(-c2nc3ccccc3c(=O)o2)c1 6.52% [at 11.4 µM], COc1ccc(Br)c2c1C[C@H](C(=O)O)CC2 7.4% [at 11.4 µM], C=CC[C@@H]1C=C[C@@H](O/N=C\c2ccc(C(=O)N3[C@H](c4ccc(C)cc4)[C@@H](C)CC[C@H]3C(=O)OC)cc2)[C@@H](CO)O1 5.48% [at 11.4 µM], O=S1(=O)OC(c2ccc(O)cc2)(c2ccc(O)cc2)c2ccccc21 12.2% [at 11.4 µM], CO/N=C\[C@@H](OC)[C@H](C)/C=C\CC(=O)OC 9.03% [at 11.4 µM], c1ccc2c(c1)-c1nc3ccccc3cc1[C@H]2N1CCOCC1 -4.83% [at 11.4 µM]

AC50, active:
CN(Cc1ccco1)c1ncnc2ccc(-c3ccccc3Cl)cc12 7.94 µM, O=C(CSCc1cccc(Cl)c1)NCc1ccc2c(c1)OCO2 1 µM, Cc1ccc(S(=O)(=O)NCCn2c(C)cc3ccccc32)cc1 8.91 µM, COc1ccc(NC(=O)c2ccc(C)cc2Cl)c([N+](=O)[O-])c1 0.891 µM, Fc1cc(Br)ccc1NC(=S)NCCc1ccccc1 20 µM, Cc1ccc2c(c1)N(CC(=O)NCc1cccs1)C(=O)C(C)O2 (configuration not stated) 12.6 µM, C=CC(C)(C)c1[nH]c2ccccc2c1C1=C(O)C(=O)C(c2c[nH]c3c(CC=C(C)C)cccc23)=C(O)C1=O 0.00631 µM, COCCN=C1Sc2nc3c(C)cccc3cc2CN1Cc1ccco1 14.1 µM, CCOc1ccc2nc(C)cc(Nc3ccc4c(c3)OCCO4)c2c1 1.58 µM, COc1ccccc1CNc1ccnc(-c2ccc(N(C)C)cc2)n1 0.501 µM, COC(=O)C1CCN(CC(=O)Nc2sc3c(c2C#N)CCC3)CC1 1.12 µM, CCCCN1CSC(=S)N(Cc2ccccc2)C1 3.98 µM, Cc1sc(NC(=O)c2ccccc2)c(C(=O)NCCN(C)C)c1C 14.1 µM, CC(C)NC(=O)N1CCCC2(CCN(C(=O)c3ccco3)CC2)C1 2.51 µM

AC50, inactive:
O=C1C2C3C=CC(C3)C2C(=O)N1/N=C/c1cn(Cc2ccc(F)cc2)c2ccccc12 (configuration not stated), N#Cc1c(N)nc2c(c1-c1cccc(O)c1)CCCCCC2, CCCN1C(=O)/C(=C/c2ccc(C)s2)SC1=Nc1ccc(OC)cc1, CC(C)OC(=O)/C(=C\c1ccc2c(c1)c1ccccc1n2C)NC(=O)c1ccccc1, Cc1ccc(CN2C(=O)CCC2C(=O)NCc2cccnc2)cc1 (configuration not stated), CN1/C(=C/C=C(/C#N)C(N)=O)C(C)(C)c2ccccc21, COc1cccc(Nc2ncc3nc(CCc4ccccc4)c(=O)n(C4CC4)c3n2)c1, Cc1cc(=O)oc(C)c1C(=O)NCc1cccnc1, CC(C)(CO)Cc1cc(C(C)(C)C)c(O)c(C(C)(C)C)c1, Cc1c2c(nc3ccccc13)-c1cccc(=O)n1C2, O=C(CN1CCN(S(=O)(=O)c2ccccc2)CC1)NC(=O)NCc1ccccc1, CS(=O)(=O)N1CCC2(CCCN(c3ccncc3)C2)CC1, COc1ccccc1Cn1nnc2c(=O)[nH]c(C3CCN(C(=O)c4ccc(C)cc4)CC3)nc21, COc1ccc(Nc2ncc(C(=O)N3CCN(Cc4ccccc4)CC3)c3ccccc23)cc1, CCC(Sc1nc2n[nH]c(C)c2c(=N)n1-c1cccc(Cl)c1)C(=O)NCCOC (configuration not stated), C[C@H](N=C(NC#N)Nc1ccncc1)C(C)(C)C, CN(C)c1ncc2nc(-c3cc(F)cc(F)c3)c(=O)n(C[C@H]3CCCO3)c2n1, COC(=O)C1=C(C)NC(C)=C([N+](=O)[O-])[C@H]1c1ccccc1C(F)(F)F, COc1ccc(N2CCN(C(=S)Nc3cc(C)cc(C)c3)CC2)cc1, O=C(NNC(=O)C1CC(c2cccnc2)=NO1)Nc1cccc(F)c1 (configuration not stated), CCn1c(SCc2ccc(C(=O)Nc3nccs3)cc2)nnc1-c1ccc(NC(C)=O)cc1, CC(C)(C)OC(=O)N1CCCC1C(=O)NCCc1ccccc1 (configuration not stated), CCCN(CCC)C(=O)[C@@H](CCC(=O)O)NC(=O)c1ccccc1, CS(=O)(=O)Nc1c(O)ccc2c1CCC[C@H]2C1=NCCN1, O=C(N/N=C/c1ccccn1)c1ccc(Br)o1, c1ccc(Nc2ncnc3ccc(-c4cccnc4)cc23)cc1, COc1ccccc1-c1nccc(NC2CCNCC2)n1, Nc1ccc(S(=O)(=O)Nc2nccs2)cc1, O=C1C2C3C=CC(C3)C2C(=O)N1c1ncn[nH]1 (configuration not stated), CCCc1nnc(NC(=O)c2cccs2)s1, Cc1cc(C)c(C#N)c(Oc2ccccc2)n1, O=C1C(CCS(=O)c2ccccc2)C(=O)N(c2ccccc2)N1c1ccccc1 (configuration not stated), O=C(c1ccccc1)c1ccc2nc(-c3ccc(NC(=O)c4ccccc4F)cc3)[nH]c2c1, CC(=O)c1cc2ccccc2oc1=O, COc1ccc(N2C(=O)CC(S/C(N)=N/N=C(\C)c3cccs3)C2=O)cc1 (configuration not stated), S=c1[nH]nc(CSCc2ccccc2Cl)n1-c1ccccc1, CCNc1nnc(-c2ccncc2)s1, Cc1ccc(SCc2nnc(NC(=O)c3ccccc3)s2)cc1, CCN1CCc2nc(N)oc2CC1, c1csc(CNCCCN2CCOCC2)c1, Cc1ccc(CNC(=O)C2CC(c3ccccc3[N+](=O)[O-])=NO2)cc1 (configuration not stated), Cc1cc(C(=O)Nc2c(C)n(C)n(-c3ccccc3)c2=O)c2ccccc2n1, N#C/C(=C\c1cc([N+](=O)[O-])c(N2CCCCC2)cc1N1CCCCC1)c1nn(-c2ccccc2)c(N)c1C#N, CCOC(=O)c1cccc(C(=O)OCC)n1, O=C(CN1C(=O)c2ccccc2C1=O)NCC(=O)OCC(=O)c1ccc(Br)cc1, Cc1cccc(N(CC(=O)NC2CCCC2)C(=O)c2cc3cc4cccc(C)c4nc3s2)c1C, CCOC(=O)C1CN(S(=O)(=O)c2cccc(C(F)(F)F)c2)c2cc(CC(=O)OC)ccc2O1 (configuration not stated)
